In all, about 39,000 compounds went through this assay and about 1,500 (3.8%) were called active. Only a selection was taken, and actives are over-represented in it overall.
Each molecule was assayed on HSkMC (human skeletal muscle cells) (assay: cytotoxicity call (relative viability < 0.9)). Conditions: 10 µM.

SMILES | cytotoxicity call
C=CCC[C@@H](Cc1ccc(F)cc1)C(=O)O[C@H](CNC(=O)[C@H](CC=C)CC(=O)N(CCO)Cc1ccccc1)c1ccccc1 | inactive
C[C@@H]1CN([C@@H](C)CO)C(=O)Cc2cc(NC(=O)Nc3ccc4c(c3)OCO4)ccc2O[C@H]1CN(C)Cc1ccc(Cl)c(Cl)c1 | inactive
O=C(NCC(F)(F)F)[C@@H]1c2ccccc2C(=O)N(CC23CC4CC(CC(C4)C2)C3)[C@H]1c1ccc(CO)cc1 | inactive
C[C@H](CO)N1C[C@H](C)[C@@H](CN(C)Cc2ccc(C(F)(F)F)cc2)Oc2ccc(NC(=O)Nc3ccc(F)cc3)cc2CC1=O | active
C[C@H](CO)N1C[C@H](C)[C@@H](CN(C)C(=O)Nc2cccc3ccccc23)Oc2ccc(NS(=O)(=O)c3ccc(F)cc3)cc2CC1=O | inactive
C[C@H](CO)N1C[C@H](C)[C@@H](CN(C)Cc2ccc(-c3ccccc3)cc2)Oc2ccc(NC(=O)Nc3ccccc3)cc2CC1=O | inactive
Cc1noc(C)c1NC(=O)N(C)C[C@H]1Oc2c(NS(=O)(=O)c3cn(C)cn3)cccc2C(=O)N([C@@H](C)CO)C[C@H]1C | inactive
C[C@H](CO)N1C[C@H](C)[C@@H](CN(C)C(=O)Nc2cccc3ccccc23)OCCCC[C@H](C)Oc2ccc(NC(=O)c3ccncc3)cc2C1=O | inactive
C[C@H](CO)N1C[C@H](C)[C@H](CN(C)Cc2ccc(C(F)(F)F)cc2)Oc2ccc(NC(=O)Cc3ccccc3)cc2C1=O | inactive
Cc1ccc(S(=O)(=O)Nc2ccc3c(c2)C(=O)N([C@H](C)CO)C[C@@H](C)[C@H](CN(C)CC2CCCCC2)OCCCC[C@@H](C)O3)cc1 | inactive
C[C@H]1CN([C@@H](C)CO)C(=O)Cc2cc(NC(=O)CCC(F)(F)F)ccc2O[C@H]1CN(C)Cc1ccc(-c2ccccc2)cc1 | inactive
COC(=O)C1CCN(S(=O)(=O)c2c(C)n(C)c(=O)n(C)c2=O)CC1 | inactive
S=C(NCCCc1cnc[nH]1)NCCCN(Cc1ccc(Cl)c(Cl)c1)c1ccc(Br)cn1 | active
COc1ccc([Si](C)(C)[C@@H]2[C@@H](CC(=O)N3Cc4ccccc4C[C@H]3CO)O[C@]3(C(=O)N(Cc4ccc(I)cc4)c4ccccc43)[C@H]2C)cc1 | inactive
COc1ccc(CN(C)C[C@@H]2Oc3ccc(NC(=O)Nc4ccc(C(F)(F)F)cc4)cc3C(=O)N([C@@H](C)CO)C[C@H]2C)cc1 | active
C[C@@H]1CN([C@H](C)CO)C(=O)Cc2cc(NC(=O)CCN3CCOCC3)ccc2O[C@@H]1CN(C)C(=O)Nc1ccccc1 | inactive
O=C(C[C@H]1CC[C@@H](NS(=O)(=O)c2ccc(F)cc2)[C@H](CO)O1)N1CCC(Cc2ccccc2)CC1 | inactive
Cc1noc(C)c1NC(=O)Nc1cccc2c1O[C@H](CN(C)S(=O)(=O)c1ccccc1)[C@@H](C)CN([C@@H](C)CO)C2=O | inactive
CO[C@@H]1[C@H](O[P@@](=O)(S)OC[C@H]2O[C@@H](n3cnc4c(N)ncnc43)C[C@@H]2O)[C@@H](CO)O[C@H]1n1ccc(=O)[nH]c1=O | active
COC(=O)C1=C(C#N)NC(C)=C(C(=O)OC(C)C)C1c1cccc([N+](=O)[O-])c1 (stereo not drawn) | inactive

SMILES | cytotoxicity call
O=C(C[C@@H]1CC[C@@H]2[C@H](COC[C@H](O)CN2S(=O)(=O)c2ccccc2)O1)N[C@@H]1CCN(Cc2ccccc2)C1 | inactive
O=C(C[C@@H]1C[C@H]2c3cc(NC(=O)c4ccc5c(c4)OCO5)ccc3O[C@H]2[C@@H](CO)O1)NCc1ccc(Oc2ccccc2)cc1 | inactive
CC(C)(Sc1cc(C(C)(C)C)c(O)c(C(C)(C)C)c1)Sc1cc(C(C)(C)C)c(O)c(C(C)(C)C)c1 [listing 1 of 2 here] | inactive
C[C@H](CO)N1C[C@H](C)[C@H](CN(C)C(=O)Nc2cccc3ccccc23)OCc2cnnn2CCCC1=O | inactive
C[C@@H]1CN([C@@H](C)CO)C(=O)c2cccc(NC(=O)c3ccc(-c4nccs4)cc3)c2O[C@H]1CN(C)Cc1ccc(Oc2ccccc2)cc1 | inactive
CN(C)C(=O)C1CCN(S(C)(=O)=O)CC1 | inactive
C[C@H](CO)N1C[C@H](C)[C@H](CN(C)Cc2ccc(Oc3ccccc3)cc2)Oc2ccc(NC(=O)Cc3cn(C)c4ccccc34)cc2C1=O | active
CN1CCN(C(=O)C[C@H]2CC[C@@H]3[C@H](COC[C@H](O)CN3C(=O)Nc3ccc4c(c3)OCO4)O2)CC1 | inactive
C[C@H](CO)N1C[C@H](C)[C@H](CN(C)Cc2ccc(-c3ccccc3)cc2)Oc2ccc(NC(=O)Nc3ccc(F)cc3)cc2CC1=O | active
C[C@@H]1CCCCO[C@H](CN(C)S(=O)(=O)c2ccccc2)[C@H](C)CN([C@@H](C)CO)C(=O)c2cc(NC(=O)Nc3ccc(F)cc3)ccc2O1 | inactive
COc1ccc(CN(C)C[C@H]2OCCCC[C@H](C)Oc3ccc(NC(=O)Cc4ccccc4)cc3C(=O)N([C@@H](C)CO)C[C@H]2C)cc1 | inactive
COCCOC(=O)N1C(=O)[C@@]2(c3cc(C#Cc4ccc(OC)cc4)ccc31)[C@H](c1ccccc1OCCO)N1[C@H](c3ccccc3)[C@H](c3ccccc3)OC(=O)[C@H]1[C@@H]2C(=O)N1CCN(c2ncccn2)CC1 | inactive
COc1ccc(CN(C)C[C@@H]2OCCCC[C@@H](C)Oc3ccc(NC(=O)Nc4ccccc4)cc3C(=O)N([C@@H](C)CO)C[C@@H]2C)cc1 | inactive
COc1ccccc1C#Cc1ccc2c(c1)O[C@H](CN(C)Cc1cncnc1)[C@H](C)CN([C@@H](C)CO)S2(=O)=O | inactive
C[C@@H]1CN([C@H](C)CO)C(=O)c2cc(NC(=O)Nc3ccccc3)ccc2O[C@H]1CN(C)Cc1ccc(Oc2ccccc2)cc1 | inactive
COc1ccc(S(=O)(=O)Nc2ccc3c(c2)C(=O)N([C@@H](C)CO)C[C@@H](C)[C@@H](CN(C)CC2CCCCC2)OCCCC[C@H](C)O3)cc1 | inactive
Cc1ccc(S(=O)(=O)N(C)C[C@H]2Oc3ccc(NC(=O)Nc4ccc(C(F)(F)F)cc4)cc3C(=O)N([C@H](C)CO)C[C@H]2C)cc1 | active
C[C@@H]1CCCCO[C@@H](CN(C)C(=O)Nc2cccc3ccccc23)[C@@H](C)CN([C@H](C)CO)C(=O)c2cc(NC(=O)Nc3ccc(C(F)(F)F)cc3)ccc2O1 | active
COc1ccc(C#Cc2cnc3c(c2)C(=O)N([C@H](C)CO)C[C@@H](C)[C@@H](CN(C)C(=O)CC2CC2)O3)cc1 | inactive
COc1cccc(S(=O)(=O)Nc2ccc3c(c2)[C@H]2C[C@@H](CC(=O)NCCc4ccccc4)O[C@@H](CO)[C@H]2O3)c1 | inactive

SMILES | cytotoxicity call
C[C@@H]1CCCCO[C@H](CN(C)Cc2ccc(C(=O)Nc3ccccc3N)cc2)[C@@H](C)CN([C@@H](C)CO)C(=O)c2cc(NC(=O)Nc3ccc(C(F)(F)F)cc3)ccc2O1 | inactive
C[C@@H]1CCCCO[C@@H](CN(C)C(=O)CCC(F)(F)F)[C@@H](C)CN([C@@H](C)CO)C(=O)c2cc(NC(=O)c3ccccc3)ccc2O1 | inactive
C[C@@H]1CCCCO[C@@H](CN(C)C(=O)c2ccccc2)[C@H](C)CN([C@H](C)CO)C(=O)c2cc(NC(=O)Nc3ccc(C(F)(F)F)cc3)ccc2O1 | inactive
C[C@@H]1CN([C@@H](C)CO)C(=O)c2cc(NC(=O)Nc3ccc(C(F)(F)F)cc3)ccc2O[C@@H]1CN(C)C(=O)Nc1ccc(C(F)(F)F)cc1 | inactive
CC(C)NC(=O)Nc1ccc2c(c1)C(=O)N([C@@H](C)CO)C[C@@H](C)[C@H](CN(C)S(=O)(=O)c1cn(C)cn1)OCCCC[C@@H](C)O2 | inactive
O=C(Cc1ccncc1)Nc1ccc2c(c1)[C@@H]1C[C@H](CC(=O)N3CCc4ccccc4C3)O[C@@H](CO)[C@@H]1O2 | inactive
Cc1ccc2sc(C(=O)O)cc2c1 | inactive
C[C@H]1CCCCO[C@@H](CN(C)Cc2ccc(C(F)(F)F)cc2)[C@@H](C)CN([C@@H](C)CO)C(=O)c2cc(NS(=O)(=O)c3ccc(F)cc3)ccc2O1 | inactive
CC(C)(Sc1cc(C(C)(C)C)c(O)c(C(C)(C)C)c1)Sc1cc(C(C)(C)C)c(O)c(C(C)(C)C)c1 [listing 2 of 2 here] | inactive
Cc1ccc(S(=O)(=O)Nc2ccc3c(c2)C(=O)N([C@H](C)CO)C[C@H](C)[C@@H](CN(C)C(=O)Nc2ccc(F)cc2)OCCCC[C@H](C)O3)cc1 | inactive
CN(C)C(=O)c1ccc(-c2cccc(-c3nc(C(=O)NC4CCCC4)cc4c3[C@H](CCO)N([S@@](=O)C(C)(C)C)C4)c2)cc1 | inactive
COc1ccccc1S(=O)(=O)N(C)C[C@@H]1Oc2c(NC(=O)Nc3cccc4ccccc34)cccc2C(=O)N([C@@H](C)CO)C[C@H]1C | inactive
OC[C@H]1O[C@@H](S[C@@H]2O[C@H](CO)[C@H](O)[C@H](n3cc(-c4cccc(F)c4)nn3)[C@H]2O)[C@H](O)[C@@H](n2cc(-c3cccc(F)c3)nn2)[C@H]1O | inactive
O=C1c2ccccc2C(=O)c2c(NCCNCCO)ccc(NCCNCCO)c21 | active
C[C@@H]1CCCCO[C@@H](CN(C)Cc2ccc(Cl)c(Cl)c2)[C@@H](C)CN([C@H](C)CO)C(=O)c2cc(NS(=O)(=O)c3ccc(Cl)cc3)ccc2O1 | inactive
C[C@@H]1CN([C@H](C)CO)C(=O)c2cccc(NC(=O)NC3CCCCC3)c2O[C@H]1CN(C)Cc1ccc(C(F)(F)F)cc1 | inactive
C[C@@H]1CN([C@H](C)CO)C(=O)c2cc(NC(=O)Nc3ccc(C(F)(F)F)cc3)ccc2O[C@H]1CN(C)C(=O)Nc1cccc2ccccc12 | inactive
COc1ccc(NC(=O)Nc2ccc3c(c2)CC(=O)N([C@@H](C)CO)C[C@H](C)[C@@H](CN(C)Cc2ccc(Oc4ccccc4)cc2)O3)cc1 | inactive
C[C@@H]1CCCCO[C@H](CN(C)C(=O)Nc2ccc(F)cc2)[C@@H](C)CN([C@@H](C)CO)C(=O)c2cc(NC(=O)Nc3ccccc3)ccc2O1 | inactive
C[C@H]1CN([C@@H](C)CO)C(=O)c2cccc(NC(=O)Nc3ccc(C(F)(F)F)cc3)c2O[C@@H]1CN(C)Cc1ccc(Oc2ccccc2)cc1 | inactive

Reference: the antibiotic and cytotoxicity screens of Wong et al. (2023)
